Assays:
Test in all cases: PBM binding z-score (relative to random genomic background probes); higher = stronger binding; sequences stand for … in GC…GCGATTGACAGCGTAGAATGAAGG
[1] = tested on: FXR:RXRa (NR concentration 270 nM, RXRa partner concentration 90 nM)
In short: (§1)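 Binding buffer was PBS pH 7.4 with 2% milk, 0.02% Triton X-100, 1 mM DTT, 0.2 mg/mL BSA and 0.4 mg/ml salmon testes DNA. In it, ligand-free nuclear receptor dimers were incubated 1 h on custom Agilent 4×180K protein-binding microarrays carrying double-stranded probes. Antibodies against each partner (one per run) detected binding, and z-scores were calculated against random background probes after regression normalization of scanned fluorescence.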

[2] = tested on: LXRa:RXRa (NR concentration 270 nM, RXRa partner concentration 90 nM)
In short: as §1

[3] = tested on: LXRa homodimer (NR concentration 270 nM)
In short: as §1

[4] = tested on: LXRb:RXRa (NR concentration 270 nM, RXRa partner concentration 90 nM)
In short: as §1

[5] = tested on: LXRb homodimer (NR concentration 270 nM)
In short: as §1

[6] = tested on: PPARa:RXRa (NR concentration 270 nM, RXRa partner concentration 90 nM)
In short: as §1

[7] = tested on: PPARg:RXRa (NR concentration 180 nM, RXRa partner concentration 90 nM)
In short: as §1

[8] = tested on: PPARg:RXRa 270nM:90nM, anti-RXR (NR concentration 270 nM, RXRa partner concentration 90 nM)
In short: as §1

[9] = tested on: PPARg:RXRa 30nM:10nM, anti-RXR (NR concentration 30 nM, RXRa partner concentration 10 nM)
In short: as §1

[10] = tested on: PPARg:RXRa 90nM:30nM, anti-RXR (NR concentration 90 nM, RXRa partner concentration 30 nM)
In short: as §1

[11] = tested on: PPARg:RXRa DBDmut IVT, anti-RXR (DBD mutation: RXRa K156A/R161A, NR concentration 270 nM, RXRa partner concentration 90 nM)
In short: as §1

[12] = tested on: PPARg:RXRa IVT, anti-PPARg (NR concentration 270 nM, RXRa partner concentration 90 nM)
In short: as §1

[13] = tested on: PPARg DBDmut:RXRa IVT, anti-PPARg (DBD mutation: PPARg1 K132A/R137A, NR concentration 270 nM, RXRa partner concentration 90 nM)
In short: as §1

[14] = tested on: PPARg DBDmut IVT, anti-PPARg (DBD mutation: PPARg1 K132A/R137A, NR concentration 270 nM)
In short: as §1

[15] = tested on: PPARg homodimer (NR concentration 180 nM)
In short: as §1

[16] = tested on: PXR:RXRa (NR concentration 270 nM, RXRa partner concentration 90 nM)
In short: as §1

[17] = tested on: PXR homodimer (NR concentration 270 nM)
In short: as §1

[18] = tested on: RARa:RXR (NR concentration 270 nM, RXRa partner concentration 90 nM)
In short: as §1

[19] = tested on: RARa homodimer (NR concentration 270 nM)
In short: as §1

[20] = tested on: RARb:RXRa (NR concentration 270 nM, RXRa partner concentration 90 nM)
In short: as §1

Sequence | PBM binding z-score [1] | PBM binding z-score [2] | PBM binding z-score [3] | PBM binding z-score [4] | PBM binding z-score [5] | PBM binding z-score [6] | PBM binding z-score [7] | PBM binding z-score [8] | PBM binding z-score [9] | PBM binding z-score [10] | PBM binding z-score [11] | PBM binding z-score [12] | PBM binding z-score [13] | PBM binding z-score [14] | PBM binding z-score [15] | PBM binding z-score [16] | PBM binding z-score [17] | PBM binding z-score [18] | PBM binding z-score [19] | PBM binding z-score [20]
ATCTCTAGGTAAGACTCAGGTCAGTGAAGAACGC | 0.852 | 0.72 | 0.909 | 0.721 | 0.721 | 1.03 | 0.296 | 0.86 | 0.135 | 0.413 | 1.9 | 1.67 | 0.483 | 1.13 | 1.65 | 0.724 | 0.764 | 0.911 | 0.98 | 1.62
CGAACGAGGACATGAGTTGATAGCAAATGCCGAT | 0.0885 | -0.189 | -0.104 | -0.698 | -0.657 | -0.417 | 0.982 | 0.127 | 0.435 | 0.242 | 0.314 | 0.0195 | 0.334 | -0.107 | 0.0836 | -0.249 | 0.0683 | -0.232 | 0.565 | 0.496
TCTCCGAGGACACGAAGGTCAGAGCTTTCCAGAG | 1.91 | 0.842 | 0.15 | 0.919 | -0.353 | 2.09 | 0.489 | 1.61 | 2.34 | 2 | 1.19 | 1.32 | -0.386 | -0.524 | 1.23 | 2.1 | 1.31 | 2.06 | -0.358 | 3.54
TGTCAAAGTTCAAAGATAACGTAAGTATCCACAC | 6.56 | 6.17 | 4.28 | 4.11 | 2.1 | 5.01 | 7.86 | 6.97 | 4.95 | 6.88 | -0.252 | 3.78 | 1.64 | 1.45 | 2.47 | 4.66 | 3.83 | 3.6 | 1.54 | 4.92
GCTAGCTGGCCATTTGGGTCACTCAATGACGGGC | -0.265 | -0.387 | -0.995 | -0.164 | -1.15 | 0.689 | 0.205 | -0.0931 | -1 | -0.612 | 0.293 | 1.17 | -0.756 | -0.983 | -0.342 | -0.0667 | -0.751 | 0.365 | -1.31 | 0.859
CCGTACGGGTCACTGACAGGTTATAGCATTTGGA | 5.54 | 4.34 | 0.355 | 3.7 | -0.392 | 5.35 | 3.75 | 4.06 | 0.781 | 2.52 | 1.03 | 2.52 | -0.133 | -0.747 | 1.58 | 3.74 | -0.0858 | 4.79 | 0.0778 | 4
TCTTGTAGATCAAGCAGCTTAAGAAAGCCTGAGT | -0.352 | -0.169 | -0.373 | -0.0264 | -0.791 | 0.29 | -0.61 | 1.03 | 2.17 | 1.5 | 1.1 | 0.213 | -0.268 | -0.032 | 0.0501 | -0.0224 | -0.129 | -0.209 | -0.515 | -0.253
TAGCCTAGGTCATGGTCCAGTATACCACGCGAAC | 3.98 | 3.17 | 0.367 | 2.57 | -0.0302 | 3.96 | 3.3 | 3.12 | 0.835 | 1.94 | 2 | 3.39 | 0.0262 | -0.185 | 0.886 | 1.64 | -0.02 | 2.35 | -0.386 | 3.78
